# Laboratory results from PubChem BioAssay (EPA / NIEHS).
# Inconclusive results are not listed. Active and inactive are the calls of the source. How the source made its calls: active means hit-call score of the fitted dose curve at least 0.9, where 1 is the maximum; inconclusive means response in the unintended direction; inactive means score below 0.9.
# Assay: ACEA_ER_AUC_viability: ACEA Biosciences xCELLigence Real-Time Cell Analysis on Estrogen Receptor Agonism for Viability (AID 2283782)
# How it was run: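 Read-out: real-time electrical impedance (RT-CES) area under curve, loss of signal taken as reduced viability, normalized to DMSO baseline. T-47D cells, charcoal-stripped serum medium, compounds up to 100 uM final, continuous exposure, 80 h.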
Structure (SMILES),outcome,AC50
CC(C)CO,inactive,
CC(C)C(=O)OCCc1ccccc1,inactive,
CC1CCC(=O)C1=O (configuration not stated),,10.3 µM (active)
CCCC(CC)c1ccccc1 (configuration not stated),inactive,
CC(=O)CC(=O)Nc1ccccc1C,inactive,
CCOC(=O)OC(=O)OCC,inactive,
COC(OC)(C(=O)c1ccccc1)c1ccccc1,,64 µM (active)
CC(c1cc(C(C)(C)C)cc(C(C)(C)C)c1O)c1cc(C(C)(C)C)cc(C(C)(C)C)c1O,inactive,
COC(=O)CC(C)CCC=C(C)C (configuration not stated),inactive,
COC(=O)C=Cc1ccccc1,inactive,
C=C[Si](OCCOC)(OCCOC)OCCOC,inactive,
C=Cc1cccc(C)c1,inactive,
C=CCCCCCCCCO,,50 µM (active)
CC1CCC(C(C)(C)S)C(=O)C1 (configuration not stated),inactive,
CCOC(=O)[C@H](O)[C@@H](O)C(=O)OCC,,50 µM (active)
COC(Cc1ccccc1)OC,,67 µM (active)

Structure (SMILES),outcome,AC50
Cc1ccc2c(c1)CCCN2,inactive,
CCCCCCCCC(CO)CCCCCC (configuration not stated),,33.9 µM (active)
c1ccc(Nc2cccc3ccccc23)cc1,,81.4 µM (active)
CN1CCN(C)CC1,inactive,
CCC(C)N (configuration not stated),,74.5 µM (active)
O=C(O)c1cc(O)c2ccccc2c1O,,26 µM (active)
Nc1ccnc(=O)[nH]1,inactive,
CC=C(C)C(C)=O,inactive,
CC(C)(c1ccccc1)c1ccc(Nc2ccc(C(C)(C)c3ccccc3)cc2)cc1,inactive,
Nc1nc(N)nc(-c2ccccc2)n1,inactive,
O=C(Oc1ccccc1)c1ccccc1C(=O)Oc1ccccc1,,86.1 µM (active)
Nc1ccc(O)c([N+](=O)[O-])c1,,85.7 µM (active)
CCN(CC)c1cccc(C)c1,,27.9 µM (active)
CC(C)CCCCCOC(=O)CS,inactive,
C=CC(=O)OCCCCCCCCCC,inactive,
Nc1ccc(C(=O)OCCCOC(=O)c2ccc(N)cc2)cc1,inactive,
